The list is not random: actives were taken first. Their share in the collection is about 1.3%.
CRFBP-R2 agonist = agonists of human CRF-binding protein/CRF-R2 receptor complex; HEK293 CRF-R2/CRF-BP, calcium dye fluorescence (FLIPR); percent of saturating CRF peptide response; 350,000 compounds, 0.46% hits; activation, % at 13.2 µM;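 active = activation of at least 50%, plus an integration ratio under a set limit after plate pattern correction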
RTF Ca sens inh = cardiac RTF calcium desensitization. 340,000 compounds, 0.12% hits. inhibition, % at 7.15 µM. AID 493244. IANBD-labeled cardiac RTF, Ca2+ fluorescence. P19429+P45379;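 active = inhibition above the mean inhibition of all tested compounds plus 3 SD, cut at about 17% in these data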;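 note: assay run at fixed EC70 calcium of 1.6 mM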
cardiac RTF act = increases calcium sensitivity of human cardiac regulated thin filaments; P19429+P45379; IANBD-labeled TnC RTF fluorescence at EC20 calcium; 0% EC20 calcium, 100% full calcium; activation, % at 7.2 µM; 340,000 compounds, 0.24% hits;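 active = activation above the mean over all tested compounds plus 3 SD, cut at about 30% in these data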;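 note: rise in fluorescence read as greater calcium sensitivity of cardiac thin filaments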
Keap1 Nrf2 FP = Keap1-Nrf2 (human) interaction inhibition | Keap1 Kelch-Nrf2 peptide fluorescence polarization, 1536-well | 340,000 compounds, 0.15% hits | Q14145 | inhibition, % at 9.4 µM; in the data active = inhibition above about 12%;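 note: human Keap1 Kelch domain with fluorescein labeled Nrf2 9mer peptide probe; higher means more block of Keap1 binding to Nrf2 peptide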
Target sequence (Q14145 whole entry, looked up, the tested form may be a part): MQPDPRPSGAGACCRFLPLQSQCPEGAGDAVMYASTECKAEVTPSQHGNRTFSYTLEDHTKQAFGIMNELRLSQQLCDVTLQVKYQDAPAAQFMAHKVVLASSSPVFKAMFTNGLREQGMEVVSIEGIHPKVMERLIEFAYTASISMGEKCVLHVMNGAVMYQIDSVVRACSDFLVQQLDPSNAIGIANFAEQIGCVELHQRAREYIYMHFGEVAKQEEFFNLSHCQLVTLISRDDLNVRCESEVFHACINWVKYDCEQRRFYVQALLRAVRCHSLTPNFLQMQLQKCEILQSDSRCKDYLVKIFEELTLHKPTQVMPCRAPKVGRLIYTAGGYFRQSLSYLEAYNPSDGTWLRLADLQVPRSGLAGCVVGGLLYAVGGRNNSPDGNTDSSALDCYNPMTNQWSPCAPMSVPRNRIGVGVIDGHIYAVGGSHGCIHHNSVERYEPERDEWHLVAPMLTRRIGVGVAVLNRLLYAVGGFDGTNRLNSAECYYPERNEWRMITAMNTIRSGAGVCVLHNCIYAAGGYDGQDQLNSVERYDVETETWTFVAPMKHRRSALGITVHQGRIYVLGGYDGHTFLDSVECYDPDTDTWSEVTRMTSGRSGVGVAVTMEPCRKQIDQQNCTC
CRFR2-BP antag = CRF-BP/CRF-R2 complex antagonism. HEK293 CRF-R2/CRF-BP, CRF-induced calcium fluorescence. inhibition, % at 11.8 µM. 350,000 compounds, 0.59% hits. AID 588475;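 active = inhibition of the ligand-induced calcium signal above about 50% at the single tested concentration, limit read from the data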
C-LANA FP = KSHV C-LANA DNA binding inhibition; MBP-C-LANA/FAM-LBS DNA binding, fluorescence polarization; inhibition, % at 9 µM; 340,000 compounds, 0.078% hits; AID 504423;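 active = highest replicate inhibition at or above 60% at 9 µM, even if other replicates fall short; inactive = all replicates below 60% inhibition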
Of the large screens only hits and unclear results are named; the others gave an inactive call.

COc1ccc(C(=O)NNC(=S)NC(=O)c2ccc(OC)cc2)cc1	CRFBP-R2 agonist 51.4
CC(C)(C)NC(=O)C(c1ccccn1)N(C(=O)C1CSC(=O)C1)c1cccc(F)c1 (centres undefined)	CRFR2-BP antag 70
CCOc1ccc(C2C=C(c3ccc(C)cc3)Nc3nnnn32)cc1 (centres undefined)	CRFBP-R2 agonist 69, cardiac RTF act 54
CC(=O)N1CCc2cc(S(=O)(=O)CCC(=O)N3CCN(c4ccccc4F)CC3)ccc21	none
CCN(CC)c1ccc(/C=C/C(=O)c2ccc(Br)cc2)cc1	CRFBP-R2 agonist 325.5, cardiac RTF act 475.9
COC(=O)Cn1cc(/C=C/c2cc[n+](C)cc2)c2ccccc21	CRFBP-R2 agonist 51.2, cardiac RTF act 86.2
Cc1ccc(Cn2nnc3c(=O)[nH]c(C4CCN(S(=O)(=O)c5ccccc5)CC4)nc32)cc1	none
COc1ccc(C(=O)O/N=C(\N)Cc2ccc(Cl)c(Cl)c2)cc1OC	CRFR2-BP antag 110
COc1ccccc1N1CCN(C2CCCN(C(=O)c3oc(C)cc3C)C2)CC1 (centres undefined)	none
Cc1ccc(S(=O)(=O)N[C@H](C(=O)OCC(=O)N2N=C(c3ccc(Cl)cc3)CC2c2ccco2)C(C)C)cc1 (some centres undefined)	CRFBP-R2 agonist 58
Cc1ccc(Sc2ncccc2C(=O)NCC(c2ccc(F)cc2)N2CCOCC2)c(C)c1 (centres undefined)	none (no result: Keap1 Nrf2 FP, C-LANA FP)
O=[N+]([O-])c1cc(/C=N\O)ccc1Oc1ccc(F)cc1	CRFR2-BP antag 78.9
CSc1ccc(S(=O)(=O)NCC(=O)OC2CCOC2=O)cc1[N+](=O)[O-] (centres undefined)	none
CC(C)[C@H](NC(=O)OC(C)(C)C)C(=O)N/N=C/c1ccc2nccnc2c1	CRFR2-BP antag 92
O=C1NC(=S)SC1=Cc1cccs1	none
COc1ccccc1C(=O)NCCC(=O)N1CCN(S(=O)(=O)c2cccc(Cl)c2)CC1	none
O=C1CC2CS(=O)(=O)CC2N1c1ccc(Oc2ccccc2)cc1 (centres undefined)	CRFR2-BP antag 121
CC1(c2ccc(OC(F)F)cc2)NC(=O)N(CC(=O)Nc2ccccc2)C1=O (centres undefined)	CRFBP-R2 agonist 76.1
Cc1sc2nc(C(C)C)nc(SCC(=O)NC3CC3)c2c1C	none
CC1CCC(N(C(=O)c2csnn2)C(C(=O)NC(C)(C)C)c2cccnc2)CC1 (centres undefined)	none
COc1cc([C@@H]2[C@H]3CNCC=C3C(C#N)=C(N)C2(C#N)C#N)ccc1OC(C)C	none
Nc1ccccc1Oc1c(F)c(F)c(Oc2ccccc2N)c(F)c1F	CRFR2-BP antag 67.0
Cc1cc(C)c(NC(=O)CCN2CCN(Cc3ccccc3)CC2)c(C)c1	none
O=C(O)c1cccc2c1Cc1cc(Cl)ccc1-2	none
CCOCCCn1c(SCc2nc3ccccc3s2)nc2ccccc2c1=O	CRFBP-R2 agonist 51.5
CCCN(CC(=O)Nc1ccccc1OC)C(=O)CCC(=O)c1ccc(Cl)s1	none
COc1ccc(CN(C2CCCCC2C)S(=O)(=O)c2ccc(S(=O)(=O)N(C)C)cc2)cc1OC (centres undefined)	CRFBP-R2 agonist 148
N#C/C(=C\c1ccc(-c2ccc(C(=O)O)cc2)o1)C(=O)NCC1CCCO1 (centres undefined)	none
C=CCNC(=S)NNC(=O)c1ccc(OCCC)cc1	none
Cc1cc(C)c(OCC(=O)Nc2ccccc2N2CCCCC2)c(C)c1	none (no result: Keap1 Nrf2 FP, C-LANA FP)
Cc1ccc(SCc2ccc(C(=O)Nc3ccccc3Br)cc2)cc1	CRFBP-R2 agonist 74
CCC1=NN(C(=O)c2ccc(Cl)cc2)C(O)(c2ccccc2)C1 (centres undefined)	none
Cc1ccc(C2(C)CC(C)(C)N(C(=O)CSc3nnc(C)s3)c3ccccc32)cc1 (centres undefined)	CRFR2-BP antag 114.7
C=CC[N+]1(CC=C)CCOCC1	none
CCOCCCNC(=O)N1CCOCC1	none
COc1cc2c(cc1OC)-c1cc(Nc3ccc4c(c3)OCCO4)nc(=O)n1CC2	none
CN1/C(=C\C=C(/C#N)C(=O)Nc2ccccc2F)C(C)(C)c2ccccc21	CRFBP-R2 agonist 257, cardiac RTF act 39
O=C1CC(O)(C(F)F)Oc2ccc3ccccc3c21 (centres undefined)	none
O=C(NNC(=S)Nc1cccc(C(F)(F)F)c1)c1ccc(Cl)cc1Cl	CRFBP-R2 agonist 54
COc1cc(/C=C2\SC(=S)N(Nc3ncc(C(F)(F)F)cc3Cl)C2=O)ccc1O	CRFBP-R2 agonist 115
O=C(CCc1ccccc1)Nc1ccc(S(=O)(=O)N2CCCC2)cc1	none
O=C(NC(=S)Nc1ccccc1)c1ccc(-c2ccccc2)cc1	none
COc1cccc(-c2cc(C(=O)NC3CCCC3)c3ccccc3n2)c1	none (no result: RTF Ca sens inh, cardiac RTF act, Keap1 Nrf2 FP, C-LANA FP)
Cc1c(O)cc2c(c1O)C(=O)CC(c1ccccc1)O2 (centres undefined)	CRFBP-R2 agonist 105.3
Cc1cc(C)n(CC(=O)n2c(C)c(C)c3ccccc32)n1	none
Cc1cc(C)c(OCC(=O)Nc2ccccc2N2CCOCC2)c(C)c1	CRFBP-R2 agonist 53.2
Cc1ccc(C(=O)OCC(=O)NC(=O)c2ccccc2)o1	none
CC1=C/C(=N\OS(=O)(=O)c2ccccc2)C(C)=CC1=O	CRFBP-R2 agonist 69
COc1cc(C(CC(=O)Nc2ncccc2C)N2Cc3ccccc3C2=O)cc(OC)c1OC (centres undefined)	none
O=c1cc(-c2ccc(O)c(O)c2)oc2cc(O)c([C@@H]3O[C@H](CO)[C@@H](O)[C@H](O)[C@H]3O)c(O)c12	none
COc1cc(C#Cc2c(-c3ccccc3)n(C)c3ccccc23)cc(OC)c1	CRFR2-BP antag 51
CN(C)c1ccc(/C=C2\SC(=S)N(Nc3ncc(C(F)(F)F)cc3Cl)C2=O)cc1	CRFBP-R2 agonist 159, cardiac RTF act 147
O=C(COc1ccccc1)NNC(=S)NC(=O)c1ccc(Cl)cc1Cl	CRFBP-R2 agonist 69.0 (no result: RTF Ca sens inh, cardiac RTF act, Keap1 Nrf2 FP, C-LANA FP)
O=C(O)CCNc1cc(N2CCN(C(=O)c3ccco3)CC2)c2noc3c2c1C(=O)c1ccccc1-3	cardiac RTF act 139
CSCCC(NC(=O)c1ccccc1)C(=O)N/N=C(\C)c1ccccc1 (centres undefined)	CRFBP-R2 agonist 112
COc1cc(CN(C2CCCCC2C)S(=O)(=O)c2ccc(S(=O)(=O)NC3CC3)cc2)cc(OC)c1OC (centres undefined)	none
Cc1ccc[n+](-c2nc([O-])sc2C=O)c1	CRFBP-R2 agonist 92, cardiac RTF act 94, Keap1 Nrf2 FP 63, C-LANA FP 83
O=C(Nc1ccc(N2CCCCCC2)cc1)c1ccccc1Cl	CRFR2-BP antag 81
O=C(c1ccc([N+](=O)[O-])cc1)N(Cc1ccc(Cl)cc1Cl)N1C(=O)CCCC1=O	CRFBP-R2 agonist 53
Cc1cc(Cl)ccc1OCC(=O)Nc1ccccc1NS(=O)(=O)c1cccs1	none
CCN(CC)CCCOc1nc(C)nc2c1oc1ccccc12	RTF Ca sens inh 36
Cc1ccccc1NC(=O)c1ocnc1C	none
O=C(O)C(Cc1ccccc1)Nc1ccc([N+](=O)[O-])cc1[N+](=O)[O-] (centres undefined)	CRFR2-BP antag 53
COc1ccccc1CN1CC(C(=O)NCCc2ccc(Cl)cc2)CC1=O (centres undefined)	none
